Common to all, as to test: NCI-60 one-dose screen, 48 h (100 = growth as untreated, 0 = no growth, -100 = all killed)
Holding throughout (conditions): 10 µM unless noted

The subject of assay [1] is NCI-H23 lung.
The test system of assay [2] is NCI-H226 lung.
Assay [3] deals with NCI-H322M lung.
The subject of assay [4] is HOP-62 NSCLC.
In assay [5] the test system is NCI-H460 lung.
Assay [6] deals with HOP-92 NSCLC.
The subject of assay [7] is NCI-H522 lung.
Assay [8] relates to A549/ATCC NSCLC.
For assay [9], the system named is 786-0 renal.
Assay [10] has as its system COLO 205 colon.
The subject of assay [11] is DU-145 prostate.
The subject of assay [12] is K-562 leukemia.
The test system of assay [13] is MALME-3M melanoma.
The test system of assay [14] is MDA-MB-231 breast.
Assay [15] has as its system RXF 393 renal.
In assay [16] the test system is SF-268 CNS.
In assay [17] the test system is SF-295 CNS.
Assay [18] relates to SF-539 CNS.
Assay [19] relates to M14 melanoma.

This is part of a sample that, as a whole, favours compounds with a hit. Of some 83,000 tested, about 20% had one in any assay.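 A percent growth of 40 corresponds to 60% growth inhibition; 0 means no net growth; -100 means all cells died. Active threshold: below 10.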 A number with no mark means an inactive call. Calls of active or inactive are those of the source.

On to `Cn1c(=O)c2c(nc3n2CCN(CCc2ccc(OCCN4CCOCC4)cc2)C3)n(C)c1=O`, for which the growth in assay [1] was 101%; in assay [2], 100%; in assay [3], 100%; in assay [4], 106%; in assay [5] it was 107%; in assay [6] it was 96.6%. For the same compound, the growth in assay [7] is 94.2%; in assay [8], 99.4%; in assay [9], 99.6%; in assay [10], 115%; in assay [11], 109%; in assay [12] it was 109%. Moreover, the growth in assay [13] was 106%; in assay [14], 104%; in assay [15], 111%; in assay [16] it was 105%; in assay [17], 106%; in assay [18], 109%. The growth in assay [19] is 105%.

For `CCCCCCCCCCC/C=C\C[C@H](O)C/C=C1/C(=O)C=C[C@@H]1C/C=C\CCCC(=O)OC`, the growth was -25.2% (active) in [1]; -45.9% (active) in assay [2]; 69.8% in assay [3]; -16.1% (active) in assay [4]; -31.4% (active) in assay [5]; -13.6% (active) in assay [6]. Further, the growth in assay [7] was -41.9% (active); in assay [8], 15.6%; in assay [9], -3.32% (active); in [10] it was -45.9% (active); in [11], 13.3%; in assay [12] it was 2.5% (active). The growth in [13] was -2.61% (active); in assay [14], -18.2% (active); in assay [15], -72.8% (active); in assay [16] it was 7.18% (active); in assay [17], -16% (active); in [18] it was -46.2% (active). Also, in assay [19], the growth is -31.9% (active).

Take `COc1ccc(/C=C/C(=O)OCC(=O)NNC(=O)c2ccccc2)cc1OC`: the growth in assay [1] is 106%; in assay [2], 103%; in assay [3] it was 117%; in assay [4], 84.1%; in assay [5], 110%; in [6], 79.3%. Besides, the growth in assay [7] is 104%; in [8] it was 99.2%; in assay [9] it was 99.8%; in [10], 118%; in assay [11], 101%; in assay [12], 90.2%. For the same compound, the growth in [13] was 105%; in assay [14], 94.8%; in assay [15], 97.1%; in assay [16], 108%; in [17], 89.6%; in assay [18], 91%. In addition, the growth in [19] is 107%.

As for `CCSc1nnc(NC(=O)Cc2ccc(Cl)cc2)s1`, the growth is 99.1% in assay [1]; 104% in assay [2]; 112% in assay [3]; 102% in assay [4]; 123% in [5]; 89.4% in assay [6]. The growth was 107% in assay [7]; 106% in [8]; 100% in assay [9]; 108% in [10]; 105% in assay [11]; 89.4% in assay [12]. The growth is 105% in assay [13]; 114% in assay [14]; 20.6% in assay [15]; 110% in assay [16]; 98.3% in assay [17]; 97.4% in assay [18]. The growth in assay [19] is 107%.

Take `CCNc1nc(N2CC(=O)Nc3cc(OC)ccc32)c2ccccc2n1`: the growth in assay [1] is 3.23% (active); in [2] it was 50.3%; in [3], 36.6%; in assay [4], 25.5%; in assay [5] it was -5.18% (active); in [6], -2.59% (active). For the same compound, the growth in assay [7] is -8.1% (active); in assay [8], 20.4%; in assay [9] it was 12%; in [10], -48.4% (active); in [11], -1.09% (active); in assay [12] it was 6.9% (active). Also, the growth in assay [13] is 51%; in [14], 12.7%; in assay [15], 33.7%; in assay [16], 14.8%; in assay [17], -5.23% (active); in assay [18], -4.78% (active). Besides, the growth in [19] is 7.3% (active).

On to `COc1cc(C2CC(c3c(C)[n+]([O-])c4ccccc4[n+]3[O-])=NN2)cc(OC)c1OC` (stereo not drawn), for which the growth in [1] was 99.6%; in assay [2], 100%; in [3], 119%; in assay [4], 106%; in [5], 112%; in assay [6], 87.8%. The growth in assay [7] was 104%; in assay [8], 113%; in [9], 102%; in assay [10], 102%; in [11], 112%; in assay [12] it was 106%. The growth in assay [13] is 112%; in assay [14] it was 104%; in assay [15] it was -20.2% (active); in assay [16], 112%; in assay [17], 103%; in [18] it was 124%. Moreover, the growth in assay [19] was 101%.

`COc1ccccc1OCC(=O)Nc1sc2c(c1C(N)=O)CCC2`: the growth in assay [1] is 114%; in assay [2], 80.7%; in assay [3], 105%; in assay [4] it was 49.7%; in assay [5] it was 25.6%; in assay [6], 2.69% (active). Moreover, the growth in assay [7] is 84.1%; in assay [8], 85.8%; in [9], 75.1%; in assay [10], 86.1%; in [11] it was 58.4%; in assay [12], 52.5%. Also, the growth in [13] is 91.9%; in assay [14], 92.1%; in assay [15], 48.1%; in assay [16], 43.7%; in assay [17] it was 15.2%; in [18], 59.6%. The growth in [19] was 66.4%.

Values taken from PubChem BioAssay (NCI).
